The source of these data is PubChem BioAssay (Tox21).

Inconclusive results are not listed. Some structures have more than one record in an assay (separate samples or runs), and their calls can disagree. The source made the active and inactive calls. The call rests on the fitted dose curve.
On the % scale 0 is the no-effect control and ±100 the full control effect; potency means the concentration at half of the fitted maximal effect.

The experiment is described as follows: qHTS assay to identify small molecule agonists of the progesterone receptor (PR) signaling pathway - cell viability counter screen (AID 1346799). Further: nearly all actives have a fitted effect of over 45% in size. As to conditions: PR-UAS-bla HEK293T viability, CellTiter-Glo luminescence, 16 h; series mostly up to 92.4 µM; activity change, negative = cytotoxicity: at the top concentration. An excerpt:
National Center for Advancing Translational Sciences [NCATS]
NIH Chemical Genomics Center [NCGC]
U.S. Environmental Protection Agency [EPA]
National Institutes of Environmental Health Sciences [NIEHS]
National Toxicology Program [NTP]
U.S. Food and Drug Administration [FDA]
Progesterone receptor (PR), a nuclear hormone receptor, plays an important role in development, metabolic homeostasis and reproduction. It is activated by the steroid hormone progesterone. Endocrine disrupting chemicals (EDCs) and their interactions with steroid hormone receptors like PR causes disruption of normal endocrine function. To identify the compounds that stimulate PR signaling, a PR-UAS-bla GripTite cell line i.e. PR-UAS-bla HEK293T (Invitrogen, Carlsbad, CA, USA) containing a beta-lactamase reporter gene under the control of an UAS response element was used to screen Tox21 10K compound library. The cytotoxicity of the Tox21 compound library against the PR-bla cell line was tested in parallel by measuring the cell viability using CellTiter-Glo assay in the same wells.
Tox21 Assay Protocol Summary:
PR-UAS-bla HEK293T cells were dispensed at 3,000 cells/5 uL of assay medium containing 2% charcoal stripped FBS per well into black wall/clear-bottom 1536-well plates using a Multidrop Combi (ThermoFisher Scientific, Waltham, MA) dispenser. After the assay plates were incubated at a 37C and 5% CO2 for 6 hr, 23 nL of compounds dissolved in DMSO, positive controls or DMSO only was transferred to the assay plate by a Pintool station (Kalypsys, San Diego, CA). The plates were incubated at 37C and 5% CO2 for 16 hr. Then 1 uL of LiveBLAzer B/G FRET substrate was added using a Flying Reagent Dispenser (FRD, Aurora Discovery, San Diego, CA), the plates were incubated at room temperature for 2 hours, and fluorescence intensity was measured by an Envision plate reader (PerkinElmer, Shelton, CT). For cell viability readout that measures cytotoxicity, 4 uL/well of CellTiter-Glo reagent was added into the assay plates using a FRD. After 30 min incubation at room temperature, the luminescence intensity in the plates was measured using a ViewLux (PerkinElmer) plate reader.
On to `Cn1c(CCCC(=O)O)nc2cc(N(CCCl)CCCl)ccc21`, for which the “activity change, negative = cytotoxicity” value is 3.7% [at 42.5 µM] (inactive). Same read-out and setting: the value for `CCCCS(=O)(=O)Cl` was -14.5% (inactive); that for `CC(Cl)(Cl)Cl` was 10.8% (inactive). The same measure, in the same setting: the figure for `C#CC(C)(C)O` is -0.2% (inactive). The same measure, in the same setting: the figure for `CC1N=C(N)OC1c1ccccc1` (stereo not given) is -7.96% (inactive); for `COc1ccc(C=O)cc1O` it is -6.08% (inactive). As to `CCCC(C)(COC(N)=O)COC(N)=O`, the “activity change, negative = cytotoxicity” value is -12% (inactive). The same measure, in the same setting: the value for `COc1ccccc1OC` was -9.65% (inactive); that for `CCC1(c2cccc(O)c2)CCCCN(C)C1` (stereo not given) was -22.3% [at 42.5 µM] (inactive). Turning to `Cc1ccc2c(c1)C1CN(C)CCC1N2` (stereo not given), the activity change, negative = cytotoxicity is -23.2% [at 19 µM] (inactive).

Take `CCOC(=O)CCl`: the “activity change, negative = cytotoxicity” value is -3.67% (inactive).

Take `Cc1cccc2sc3nncn3c12`: the “activity change, negative = cytotoxicity” value is -13.6% (inactive).

As for `COC(=O)c1ccccc1CS(=O)(=O)NC(=O)Nc1nc(OC)cc(OC)n1`, the “activity change, negative = cytotoxicity” value was 0.246% (inactive). Consider `CS(=O)(=O)Cl`, for which the “activity change, negative = cytotoxicity” value was 12.5% (inactive). On to `CCN(CCO)CCO`, for which the “activity change, negative = cytotoxicity” value is -4.83% (inactive). Still for that read-out and setting: the value for `NCC1(CC(=O)O)CCCCC1` was -4.05% [at 42.5 µM] (inactive); that for `O=C(Cl)C(Cl)(Cl)Cl` was -17.5% (inactive); that for `Brc1c(Br)c(Br)c(Br)c(Br)c1Br` was 33% [at 8.39 µM] (inactive). For `CCOP(=S)(OCC)Oc1ccc(Cl)cc1Cl`, the “activity change, negative = cytotoxicity” value was -0.218% (inactive). The same measure, in the same setting: the figure for `C=CCCC#N` is 11.6% (inactive).

On to `Cc1ccc2cc(C)ccc2c1`, for which the “activity change, negative = cytotoxicity” value was 3.96% (inactive). In the case of `CC(C)(C)NC[C@H](O)c1ccc(O)cc1Cl`, the “activity change, negative = cytotoxicity” value was -1.17% [at 42.5 µM] (inactive).

As to `N#CC(Br)(Br)C(N)=O`, the “activity change, negative = cytotoxicity” value is 2.54% (inactive). On the same count and under the same terms, the figure for `CCOP(=O)(CN(CCO)CCO)OCC` is 3.55% (inactive).

Take `C=CCc1cc(OC)c2c(c1)OCO2`: the “activity change, negative = cytotoxicity” value was -1.87% (inactive). On the same count and under the same terms, the value for `CC(C)(O)C(Cl)(Cl)Cl` was 2.09% [at 42.5 µM] (inactive); that for `CCOc1cc(OP(=S)(OC)OC)nc(CC)n1` was 1.32% (inactive). On the same count and under the same terms, the value for `O=c1[nH]c2ccccc2n1C1CCNCC1` was -3.17% [at 42.5 µM] (inactive).

Consider `COC(=O)[C@@H](N)CCCN/C(N)=N/[N+](=O)[O-]`, for which the “activity change, negative = cytotoxicity” value was -8.58% [at 42.5 µM] (inactive).

For the compound `COc1cc(CCN)cc(OC)c1OC`, the “activity change, negative = cytotoxicity” value is 1.71% (inactive). Still for that read-out and setting: the value for `BrCCc1ccccc1` was 14.6% (inactive); that for `CCCOC(=O)c1cncn1C(C)c1ccccc1` (stereo not given) was -28.6% [at 42.5 µM] (inactive). For the compound `C=CC1(C)OC(=O)N(c2cc(Cl)cc(Cl)c2)C1=O` (stereo not given), the Potency is 54.2 µM (active) and inactive. For the compound `Cl/C=C/CCl`, the “activity change, negative = cytotoxicity” value is 6.08% (inactive). On the same count and under the same terms, the value for `CC(O)CCl` (stereo not given) was -0.332% (inactive); that for `ClCCCCCCCl` was 7.45% (inactive). On to `ClC1=C(Cl)C2(Cl)C(CBr)CC1(Cl)C2(Cl)Cl` (stereo not given), for which the Potency is 68.6 µM (active) and inactive. On to `COc1ccc2c(C(=O)c3ccc(Cl)cc3)c(C)n(CC(=O)O)c2c1`, for which the “activity change, negative = cytotoxicity” value is 0.784% [at 42.5 µM] (inactive).

For `CCN[C@@H](C)Cc1ccccc1`, the “activity change, negative = cytotoxicity” value was 0.0425% (inactive). With `CON(C)C(=O)Nc1ccc(Br)c(Cl)c1`, the “activity change, negative = cytotoxicity” value was 8.34% (inactive).
